Only some compounds are listed: those with a hit (about 3.5% of all), similar ones and a draw of the others.
LEDGF integ inh: blockers of LEDGF/p75-dependent integrase strand transfer – biochemical, TR-FRET, high throughput, primary screen. HIV-1 integrase (with human LEDGF/p75). TR-FRET IN-LEDGF/p75 DNA integration, Eu/Cy5. inhibition, % at 3.7 µM. hit rate 0.64% among 370,000. AID 743269, 2014;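 active = inhibition above the screen-wide mean plus 3 SD, cut at about 13% in these data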;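 also: signal is the Cy5 over europium emission ratio at 671 and 618 nm; 0% = plate median of compound wells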
DNMT1 inh: human DNMT1 methyltransferase inhibitors, primary screen, biochemical, molecular beacon, fluorescence, HinP1I cleavage, uHTS | DNA (cytosine-5)-methyltransferase 1 (Homo sapiens), P26358 | inhibition (reported as % activation of signal), % at 10 µM | hit rate 0.83% among 360,000 | AID 588458, 2011; in the data active = inhibition above about 50%
MBD2 DNA inh: inhibitors of MBD2 binding to methylated DNA, primary screen, biochemical, TR-FRET, DNA-binding domain, human; Methyl-CpG-binding domain protein 2 (Homo sapiens), Q9UBB5; MBD2 binding to methylated oligonucleotide; inhibition, % at 4.4 µM; hit rate 0.31% among 370,000; in the data active = inhibition above about 13%
Target sequence (Q9UBB5 whole entry, looked up, the tested form may be a part): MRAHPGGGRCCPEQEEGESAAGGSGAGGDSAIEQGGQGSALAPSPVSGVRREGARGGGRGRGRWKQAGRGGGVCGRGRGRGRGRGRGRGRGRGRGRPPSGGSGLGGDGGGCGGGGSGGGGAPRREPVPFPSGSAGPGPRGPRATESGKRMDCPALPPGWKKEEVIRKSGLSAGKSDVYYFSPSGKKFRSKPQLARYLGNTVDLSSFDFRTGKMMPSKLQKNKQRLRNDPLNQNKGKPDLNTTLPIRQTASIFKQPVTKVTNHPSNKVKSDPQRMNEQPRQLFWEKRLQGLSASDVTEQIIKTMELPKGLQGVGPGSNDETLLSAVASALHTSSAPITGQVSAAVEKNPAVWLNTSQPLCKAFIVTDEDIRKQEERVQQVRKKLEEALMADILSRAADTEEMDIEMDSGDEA
PG9 Ab binder: binders of HIV-1 gp120 antibody PG9, primary screen, biochemical, TR-FRET. TR-FRET gp120-PG9 antibody binding. inhibition, % at 6.7 µM. hit rate 0.43% among 360,000. AID 624416, 2012; in the data active = inhibition above about 8.5%
rCAG RNA binder: binders of r(CAG) RNA repeats, primary screen, biochemical, fluorescence | r(CAG) RNA repeat, TO-PRO-1 dye displacement fluorescence | inhibition, % at 3 µM | hit rate 1.3% among 370,000 | AID 651821, 2012;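 active = inhibition above the plate cutoff, the mean of all test compounds on that plate plus 3 SD, cut at about 35% in these data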;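 also: 0% = DMSO alone and 100% = 100 µM mitoxantrone as full dye displacement; higher means more dye released from RNA so lower well fluorescence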
UHRF1 MBD2 ctr: UHRF1 methylated DNA binding inhibitors, primary screen, counter-screen for MBD2 inhibitor project, biochemical, TR-FRET, human UHRF1, single concentration | AID 687016, 2013 | UHRF1 binding to methylated oligo | hit rate 0.75% among 370,000 | inhibition, % at 4.4 µM | E3 ubiquitin-protein ligase UHRF1 (Homo sapiens), Q96T88; in the data active = inhibition above about 21%;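 also: UHRF1 SRA domain binding a hemimethylated CpG hairpin DNA probe; 0% = median of test compound wells and 100% = reference inhibitor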
IN multimer act: HIV-1 IN multimer formation enhancers, counter-screen for LEDGF/p75 integration inhibitor project, biochemical, TR-FRET; activation, % at 7.7 µM; AID 1053131, 2014; hit rate 17% among 2,000; TR-FRET HIV-1 integrase multimerization; shares compounds with LEDGF integ inh; in the data active = activation above about 8.9%
TRFRET interf: TR-FRET optical interference artefacts, confirmation, artefact control for LEDGF/p75-dependent integration inhibitor project, biochemical, HIV-1 IN multimerization. shares compounds with LEDGF integ inh. TR-FRET optical interference counterscreen. inhibition, % at 7.7 µM. 2,000 tested, under 10 active;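 active = inhibition above the mean over all tested compounds plus 3 SD, which no compound reached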;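 also: 0% = integrase with antibodies and DMSO and 100% = antibodies without integrase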
LEDGF integ conf: inhibitors of HIV-1 IN-LEDGF/p75 DNA integration, confirmation, biochemical, TR-FRET; shares compounds with LEDGF integ inh; TR-FRET LEDGF/p75-dependent HIV-1 integration; inhibition, % at 3.7 µM; hit rate 36% among 2,000; in the data active = inhibition above about 14%
* marks the source's active call; other numbers are inactive results; nt = not tested or not shown; ! = not confirmed by another sample.

SMILES	LEDGF integ inh	DNMT1 inh	MBD2 DNA inh	PG9 Ab binder	rCAG RNA binder	UHRF1 MBD2 ctr	IN multimer act	TRFRET interf	LEDGF integ conf
COc1ccc(Cc2nccc3cc(OC)c(OC)cc23)cc1OC	32.6*	-4.5	3.9	-2.7	2.2	18.7	1.8	-6.3	5.7
Cc1cccc(N2C(=O)NC(=O)/C(=C\c3cccn3-c3ccc(Cl)cc3)C2=O)c1	0.9	48.4	-0.1	0.7	14.7	-4.5	nt	nt	nt
CN(C)C(Cc1ccccc1)C(=O)c1c[nH]c2ccccc12 (stereo unspecified)	4.0	-7.9	4.0	0.3	3.5	2.3	nt	nt	nt
O=c1cccc2n1CC1CC2CN(C(c2cccc(F)c2)c2sc3ncnn3c2O)C1 (stereo unspecified)	16.6*	3.2	-5.3	1.8	1.1	-1.6	-0.5	2.4	0.6
Cc1ccc(N2C(=O)NC(=O)/C(=C\C=C\c3ccco3)C2=O)cc1	40.6*	27.8	2.0	-3.3	28.2	7.5	-0.1	0.8	33.1*
O=C1NC(=S)NC(=O)C1C1CCCCC1	-1.8	-3.8	-3.1	-0.7	-4.7	-4.0	nt	nt	nt
O=C(OCc1ccccc1)N1CCC2CC1c1cc(N3Cc4ccccc4-n4nncc4C3)ccc12 (stereo unspecified)	26.1*	-4.4	3.9	0.2	11.4	6.3	1.7	-6.1	11.9
CCOC(=O)C1CCN(/C=C2/C(=O)NC(=O)N(Cc3ccco3)C2=O)CC1	14.0*	28.6	-0.8	0.6	3.8	10.2	3.5	-12.7	2.9
CC(=NCc1ccco1)c1c(O)n(Cc2ccccc2)c(=O)[nH]c1=O	0.8	3.4	-0.2	-1.1	0.7	0.2	nt	nt	nt
COc1ccc(-c2ccc3c(c2)CN(C(=O)C(C)(C)C)Cc2cnnn2-3)cc1	5.5	4.2	0.7	-2.4	3.7	-1.3	nt	nt	nt
COCCCn1c(N)c(C(=O)OCCOC)c2nc3ccccc3nc21	27.8*	26.7	-0.5	1.8	1.7	5.3	7.8	-29.4	1.1
CC(C)OC(=O)C1C(c2ccc(I)cc2)CC2CCC1N2C (stereo unspecified)	1.7	nt	-2.1	3.8	6.3	0.1	nt	nt	nt
O=S(=O)(c1cc(Cl)cc(Cl)c1)N1Cc2cc(-c3cccc(F)c3)ccc2-n2nncc2C1	0.9	14.2	2.2	0.7	1.8	-0.4	nt	nt	nt
COc1ccc(NC(=O)N2C[C@@H]3C[C@@H](C2)c2cccc(=O)n2C3)cc1	1.1	-4.0	-3.0	1.0	-0.9	-0.9	nt	nt	nt
Cc1ccc(N2C(=O)NC(=O)/C(=C\c3ccoc3)C2=O)cc1	10.8	16.8	2.2	-2.6	13.6	1.8	nt	nt	nt
Cc1ccccc1-n1c(C)cc(/C=C2/C(=O)NC(=O)N(Cc3ccco3)C2=O)c1C	49.4*	29.6	6.8	-0.8	6.5	11.1	-0.6	2.1	-0.2
CC(C)CNC(=O)/C=C/C=C/CCCCCC/C=C/c1ccc2c(c1)OCO2	6.2	6.3	-0.9	-0.4	0.3	2.0	nt	nt	nt
COc1ccc(CCNCc2ccncc2)cc1	14.3*	2.1	-3.8	0.8	0.9	-0.8	-2.6	9.4	1.6
CCOc1ccc(-n2c(CC)nc3ccccc3c2=O)cc1	39.1*	3.9	7.6	-1.0	-0.7	0.1	-0.9	4.5	1.0
Cc1c(OC(=O)N(C)C)ccc2c1O/C(=C\c1ccco1)C2=O	17.5*	0.0	2.2	-3.9	24.9	3.9	0.2	-0.6	-2.6
CC(=O)C1(c2ccccc2)CCN(C(=O)C2CCC(=O)N(CCc3cccc(F)c3)C2)CC1 (stereo unspecified)	0.0	-0.9	0.6	-1.8	-12.4	-0.8	nt	nt	nt
COC(=O)C1=C(c2ccc(C(C)=O)cc2)C[C@@H]2CC[C@H]1N2C(=O)N1CCCCC1	nt	0.0	nt	nt	nt	nt	nt	nt	nt
Cc1cccc(N2C(=O)NC(=O)/C(=C\C=C\c3ccco3)C2=O)c1	31.2*	40.2	4.8	-1.3	26.6	11.3	0.4	-1.9	27.8*
COc1ccc(C=O)cc1O	1.3	1.2	-4.7	-0.1	0.4	-1.3	nt	nt	nt
CCN(CC)C(=O)Cn1cc(/C=C2\C(=O)NC(=O)N(c3ccccc3F)C2=O)c2ccccc21	18.1*	2.9	1.9	-1.5	1.8	-0.4	1.5	-5.6	4.7
SMILES	LEDGF integ inh	DNMT1 inh	MBD2 DNA inh	PG9 Ab binder	rCAG RNA binder	UHRF1 MBD2 ctr	IN multimer act	TRFRET interf	LEDGF integ conf
CN1C(=O)C(=Cc2cn(CC#N)c3ccccc23)C(=O)N(C)C1=O	15.8*	-0.2	-1.1	-0.3	5.7	1.6	0.2	-0.9	-4.7
Fc1cccc(-c2ccc3c(c2)CN(c2cccc(Cl)c2)Cc2cnnn2-3)c1	33.6*	-3.1	6.8	-1.8	8.4	6.7	2.5	-12.6	20.3*
C[C@H](NC(=O)N1C[C@H]2C[C@@H](C1)c1cccc(=O)n1C2)C(=O)Nc1cccc(F)c1	-0.7	-1.8	-1.5	-2.9	-1.4	1.5	nt	nt	nt
CC(C)(C)C(=O)N1Cc2cc(-c3ccccc3)ccc2-n2nncc2C1	14.8*	12.8	-4.8	5.5	1.8	1.2	-1.4	7.0	0.9
Oc1ccc(CC2CC3CCN2CC3)cc1O (stereo unspecified)	-6.8	2.6	-0.5	-2.2	1.6	2.8	nt	nt	nt
COc1ccc(CCNCc2ccccc2)cc1	4.1	-3.4	1.6	2.2	0.5	0.8	nt	nt	nt
Fc1ccc(N2Cc3ccccc3-n3nncc3C2)cc1	20.6*	6.6	2.0	-1.7	4.1	0.8	0.0	-0.2	19.2*
CCCCNC(=O)c1c(N)n(CCCOC)c2nc3ccccc3nc12	1.2	-15.6	-0.3	1.2	4.2	4.4	nt	nt	nt
COc1ccc(-n2c(O)c(C(C)=NCCN3CCNCC3)c(=O)[nH]c2=O)cc1	17.4*	4.3	2.8	-1.0	-0.5	5.8	-0.4	2.2	3.3
Oc1ccc(C[C@H]2NCCc3cc(O)c(O)cc32)cc1O	55.2*	1.8	7.9	-1.6	2.2	30.1*	18.0*	-64.1	29.9*
